In the library only some 2.4% were active in any assay of this set; here they are far more common.
Pol kappa inh = DNA polymerase kappa (human) inhibition; 400,000 tested, 0.53% active; Potency, µM (top dose mostly 107 µM), hits mostly inhibitors; purified Pol kappa, fluorescent DNA synthesis assay, 10 min; AID 588579
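Inhibition of 10 nM Pol kappa is measured by a fluorescent read-out at 0 and 10 min following addition of 50 nM substrate (final), with a 15-min room-temperature compound preincubation.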
TDP1 inh = blocks human tyrosyl-DNA phosphodiesterase 1; 350,000 tested, 0.28% active; recombinant TDP1, AlphaScreen DNA substrate cleavage; Potency, µM (doses to about 130 µM), actives largely listed as inhibitors; Q9NUW8; AID 485290; also: nearly all actives have a fitted effect of over 40% in size
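Tdp1 1 nM final; 15 min RT w/ cpd; substrate 15 nM, 5 min; beads 10 ug/ml, 10 min; AlphaScreen read. Neg ctrl: no enzyme.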
FEN1 inh = blocks human flap endonuclease 1 | P39748 | Recombinant FEN1 flap cleavage, fluorescence, 15 min | Potency, µM (top dose mostly 114 µM), hits mostly inhibitors | 390,000 tested, 0.35% active | AID 588795; also: nearly all actives have a fitted effect of over 65% in size
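Nuclease activity of 10 nM FEN1 was measured after 15 min of room-temperature exposure to titrated compounds, by adding 50 nM flap substrate and reading plates at 0 and 15 min.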
POLH inh = inhibitors of human DNA polymerase eta; 390,000 tested, 1.2% active; Potency, µM (titrated, usually from 114 µM), usual class: inhibitors; Q9Y253; AID 588591; recombinant Pol eta, fluorescent DNA replication assay
Target sequence (Q9Y253 whole entry, looked up): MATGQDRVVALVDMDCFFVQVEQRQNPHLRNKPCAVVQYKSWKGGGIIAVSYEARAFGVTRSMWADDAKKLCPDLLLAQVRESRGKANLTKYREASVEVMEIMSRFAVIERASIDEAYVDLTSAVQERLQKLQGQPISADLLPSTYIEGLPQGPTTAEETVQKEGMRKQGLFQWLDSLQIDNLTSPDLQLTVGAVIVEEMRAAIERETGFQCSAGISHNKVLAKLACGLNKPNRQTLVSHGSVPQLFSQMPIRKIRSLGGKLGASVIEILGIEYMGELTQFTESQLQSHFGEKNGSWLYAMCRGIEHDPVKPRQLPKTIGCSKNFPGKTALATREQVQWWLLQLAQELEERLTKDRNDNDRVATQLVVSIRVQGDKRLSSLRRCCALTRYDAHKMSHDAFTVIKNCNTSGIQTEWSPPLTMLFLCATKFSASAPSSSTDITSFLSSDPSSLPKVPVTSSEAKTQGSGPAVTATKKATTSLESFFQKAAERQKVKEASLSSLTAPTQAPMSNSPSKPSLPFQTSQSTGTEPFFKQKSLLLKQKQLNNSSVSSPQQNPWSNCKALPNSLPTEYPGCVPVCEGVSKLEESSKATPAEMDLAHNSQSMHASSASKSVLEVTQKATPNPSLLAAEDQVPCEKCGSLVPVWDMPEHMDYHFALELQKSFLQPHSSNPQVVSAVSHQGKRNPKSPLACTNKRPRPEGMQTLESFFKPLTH
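Fluorescent replication assay: 50 nM final substrate added after a 15 min room-temperature compound preincubation with 10 nM enzyme. Signal taken at 0 min and again at 10 min.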
Pol iota inh = blocks human DNA polymerase iota activity; Q9UNA4; Pol iota fluorescent replication assay, 10 min; Potency, µM (doses to about 115 µM), actives largely listed as inhibitors; 390,000 tested, 1% active; AID 588590
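Pol iota at 10 nM preincubated 15 min with compounds at room temperature; reaction started with fluorescent substrate, 50 nM final. Fluorescence read kinetically at 0 and 10 min; buffer-only wells as negative control.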
POLB inh = DNA polymerase beta (human) inhibition; 340,000 tested, 1.3% active; P06746; Potency, µM (series often up to 114 µM), usual class: inhibitors; Pol beta primer extension/strand displacement, fluorescence kinetic; AID 485314
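Reaction started by 50 nM substrate onto compound-treated Pol beta (10 nM, 15 min preincubation, room temperature); plates read at 0 min and 10 min. Normalized concentration-effect data fitted by four-parameter Hill equation.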
Large screens that a line does not name were inactive; ! = not confirmed by another sample. Calls follow the shape of the dose curve; as a rule, active = well fitted curve in the direction sought with a large enough effect; inconclusive = small, poorly fitted or top-dose-only effect, or another doubt; inactive = no such curve, though single readings can be large; an effect the other way counts as inactive or inconclusive.

CCOC(=O)COc1ccc(Br)cc1/C=C/c1[nH]c(=O)[nH]c(=O)c1[N+](=O)[O-]	FEN1 inh inconclusive, POLH inh 45µM, Pol iota inh inconclusive, POLB inh 56µM
O=c1oc2cc(O)ccc2c2oc3cc(O)ccc3c12	Pol kappa inh inconclusive, FEN1 inh 39.8µM, POLH inh inconclusive, Pol iota inh inconclusive, POLB inh 35.5µM
Nn1c(SCC(=O)NCC2CCCO2)nnc1-c1ccc(OC(F)F)cc1 (stereo not given)	TDP1 inh 89µM (no result: POLB inh)
Cc1ccc2nc(-c3ccc(SCC(=O)Nc4ccc5c(c4)OCCO5)nc3)[nH]c2c1	POLH inh inconclusive, Pol iota inh inconclusive, POLB inh 14µM
O=C(C[n+]1cccc2cccc(O)c21)c1ccc2ccccc2c1	none (no result: TDP1 inh, POLH inh, POLB inh)
CC(C)(C)NC(=O)Cn1cc(S(=O)(=O)Cc2ccc(F)cc2)c2ccccc21	none
C[n+]1ccc(C(c2c[nH]c3ccccc23)c2cc[n+](C)c3ccccc23)c2ccccc21	Pol kappa inh 79µM, FEN1 inh 18µM, Pol iota inh 89µM (no result: TDP1 inh, POLH inh, POLB inh)
COc1ccc(C2=CC(=O)C[C@H](c3ccc(OC)cc3)C2)cc1	none (no result: POLB inh)
O=C(Cn1c(SCC(=O)Nc2ccc(F)cc2)nc2ccccc21)NCc1ccc(Cl)cc1	Pol iota inh inconclusive, POLB inh inconclusive
O=C(CCCCCCCC(=O)NNC(=O)Nc1ccccc1)NNC(=O)Nc1ccccc1	Pol iota inh inconclusive, POLB inh 32µM
CO[C@@H]1C[C@H](O[C@H]2[C@@H](C)[C@H](O[C@@H]3O[C@@H](C)C[C@@H](N(C)C)[C@@H]3OC(C)=O)[C@H](C)C[C@]3(CO3)C(=O)[C@H](C)[C@H](OC(C)=O)[C@H](C)[C@H](C)OC(=O)[C@@H]2C)O[C@H](C)[C@@H]1OC(C)=O	none (no result: FEN1 inh, POLH inh, Pol iota inh, POLB inh)
CCn1c(SCC(=O)Nc2oc(-c3ccccc3)c(-c3ccccc3)c2C#N)nnc1-c1ccncc1	Pol kappa inh inconclusive, POLH inh 71µM, Pol iota inh inconclusive
Cc1occc1C(=O)Nc1cccc(C(=O)O)c1	Pol iota inh inconclusive
Cc1cccc(OCC(=O)Nc2ccccc2C(=O)OCc2cc(=O)n3ccsc3n2)c1	none
Cc1c(C(=O)NC2CCCCC2)sc2nc3ccc(N)cc3n12	none (no result: Pol kappa inh, FEN1 inh, POLH inh, Pol iota inh, POLB inh)
O=C(N/N=C/c1ccccc1O)NC12CC3CC(CC(C3)C1)C2	none (no result: TDP1 inh)
Cc1nn2c(-c3cccc(NC(=O)CN4CCOCC4)c3)nnc2c2ccccc12	FEN1 inh inconclusive, POLH inh inconclusive, Pol iota inh 39.8µM (no result: TDP1 inh, POLB inh)
O=C(CSc1ccccc1F)NC(=O)NCc1ccco1	POLH inh inconclusive, Pol iota inh inconclusive, POLB inh 10µM
COCCNC(=O)Cn1c(=O)n(CCCCCC(=O)NCc2ccc3c(c2)OCO3)c(=O)c2sccc21	none
COc1ccc(Oc2ncc3nc(-c4cn(C)c5ccccc45)c(=O)n(CCC#N)c3n2)cc1	none (no result: TDP1 inh, FEN1 inh, POLH inh, Pol iota inh, POLB inh)
Cc1nc(S/C(=C\c2ccc(OCc3ccccc3Cl)cc2)C(=O)O)n[nH]1	POLH inh 31.6µM, Pol iota inh inconclusive
Cc1ccc(Cl)cc1NC(=O)Cn1c(=O)n(CCC(=O)NCc2ccc3c(c2)OCO3)c(=O)c2sccc21	POLB inh 14.1µM
O=C(O)c1cccc(Cn2c(Cl)c(/C=N/NC(=O)c3cc4ccccc4cc3O)sc2=O)c1	Pol kappa inh 31.6µM, FEN1 inh 17.8µM, POLH inh 6.31µM, Pol iota inh 8.91µM, POLB inh 11.2µM (no result: TDP1 inh)
O=C(CSc1nn(-c2ccc(F)cc2)c(=S)s1)NC(=O)NCc1ccco1	Pol iota inh inconclusive, POLB inh 45µM
O=C(O)CCC(=O)Nc1ccc(N2CCCCC2)c(C(=O)O)c1	none
O=C(CSc1ccc(-c2nc3ccccc3[nH]2)cn1)Nc1ccc(S(=O)(=O)NC2CC2)cc1	POLH inh inconclusive, Pol iota inh inconclusive, POLB inh 18µM
CCOc1ccc(Nc2nc(C)c(NC(=O)c3cccc(F)c3)c(Nc3ccc(OCC)cc3)n2)cc1	Pol iota inh inconclusive
O=C(N/N=C/c1ccc(Cl)cc1)c1ccc2c(c1)OCO2	Pol iota inh 79µM, POLB inh 35µM (no result: TDP1 inh)
CC1=C(C(=O)O)N2C(=O)[C@@H](NC(=O)[C@@H](N)c3ccc(O)cc3)[C@@H]2SC1	none (no result: FEN1 inh, POLH inh, Pol iota inh, POLB inh)
C=CCSC1=N/C(=C\c2sccc2C)C(=O)S1	none
Cc1c(NC(=O)C(C)OC(=O)c2cccnc2)c(=O)n(-c2ccccc2)n1C (stereo not given)	none
CC(C)Cc1ccc(C(C)/C=C2/CCC(CN3CCCCC3)C2=O)cc1 (stereo not given)	POLH inh 22µM, Pol iota inh inconclusive (no result: TDP1 inh, POLB inh)
Cc1cc(C)cc(NC(=O)Cn2c(=O)oc3cc(S(=O)(=O)N4CCCC4)ccc32)c1	POLB inh inconclusive (no result: POLH inh)
CC(C)C[C@@H](CC(=O)N[C@@H](CCC(=O)O)CC(=O)O)NC(=O)[C@@H]1CNCC[C@H]1NC(=O)C[C@@H](NC(=O)C[C@H](Cc1c[nH]c2ccccc12)NC(=O)[C@@H]1CCCC[C@H]1N)C(C)C	none (no result: Pol kappa inh, FEN1 inh, POLH inh, Pol iota inh, POLB inh)
Cc1cc(C)c2c(N)c(C(=O)Nc3ncc(C)s3)sc2n1	FEN1 inh inconclusive, POLB inh 45µM (no result: TDP1 inh)
Cc1ccc(C(=O)N2CCN(c3ccc([N+](=O)[O-])cc3)CC2)o1	POLB inh 89µM (no result: TDP1 inh)
Cc1nc2ccccc2c(C)c1CC(=O)N(C)CC(=O)Nc1cccc(F)c1	Pol iota inh inconclusive (no result: POLB inh)
CO[C@@H]1COC(=O)C/C=C\[C@@H](C)[C@@H]2C=C[C@H](O)[C@@H](COC(=O)CCC[C@H]1C)O2	none (no result: Pol kappa inh, FEN1 inh, POLH inh, Pol iota inh, POLB inh)
COc1ccc(NC(=O)COc2ccccc2C(=O)Nc2ccccc2)cc1	none (no result: TDP1 inh, POLH inh, POLB inh)
C=CCn1c(C)cc(C(=O)COC(=O)c2ccc3c(c2)NC(=O)CS3)c1C	Pol kappa inh inconclusive, POLH inh inconclusive, Pol iota inh inconclusive, POLB inh 39.8µM
Cc1sc2nc(SCC(=O)Nc3ccc(Cl)c(C(=O)O)c3)[nH]c(=O)c2c1C	none (no result: TDP1 inh, POLB inh)
O=S(=O)(c1ccc2c(c1)OCCO2)N1CCN(S(=O)(=O)c2cccc[n+]2[O-])CC1	none (no result: Pol kappa inh, FEN1 inh, POLH inh, Pol iota inh, POLB inh)
CC(C)CN1CCC(=O)N([C@H](COc2ccccc2)Cc2ccccc2)CC1	Pol iota inh 89µM! (no result: TDP1 inh)
COc1ccc(-c2cnnc(N/N=C/c3ccc(O)cc3)n2)cc1	none
Cc1ccccc1-c1noc(-c2ccc(NCc3cccnc3)c([N+](=O)[O-])c2)n1	none
O=C(Cc1ccccc1Cl)NO	none (no result: TDP1 inh, POLH inh, POLB inh)
Cc1ccc(NC(=O)Cn2cc(C(=O)c3ccco3)c3ccccc32)cc1	Pol iota inh 79µM, POLB inh 11µM
O=C(CSc1nc2ccccc2s1)NC(=O)NCc1ccco1	POLB inh 22µM
Cc1cc(C(=O)COC(=O)c2cc(O)c3ccccc3c2O)c(C)n1CC1CCCO1 (stereo not given)	FEN1 inh inconclusive, POLB inh 44.7µM
Cc1ccccc1CSCC(=O)NC(=O)NCc1ccco1	Pol kappa inh inconclusive, POLH inh inconclusive, Pol iota inh 32µM, POLB inh 11µM
COc1cc2nc(N3CCN(C)CC3)nc(NC3CCN(C)CC3)c2cc1OC	FEN1 inh inconclusive (no result: TDP1 inh, POLH inh, POLB inh)

Compound activity as filed in PubChem BioAssay.
